The record followed here is publication PMC7862700, “An all-to-all approach to the identification of sequence-specific readers for epigenetic DNA modifications on cytosine”.

What all share (assay): DAPPL (digital affinity profiling via proximity ligation, sequencing); 10 mM Tris-HCl pH 7.5, 50 mM NaCl, 1 mM DTT, 4% glycerol, room temperature, 30 min; GST-TFs on glutathione beads, 16-mer random dsDNA library, 0.1% formaldehyde crosslink after washing; high values mean tight binding
One assay concerns the target T1, FEV (Homo sapiens, UniProt Q99581 1-238).
T1 sequence: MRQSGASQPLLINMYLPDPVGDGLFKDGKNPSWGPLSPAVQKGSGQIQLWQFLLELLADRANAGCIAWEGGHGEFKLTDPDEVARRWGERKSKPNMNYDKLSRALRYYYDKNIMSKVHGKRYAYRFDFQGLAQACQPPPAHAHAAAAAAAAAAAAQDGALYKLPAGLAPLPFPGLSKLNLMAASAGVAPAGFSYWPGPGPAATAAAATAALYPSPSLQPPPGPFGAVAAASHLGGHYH
As to conditions: protein: recombinant; tags: N-terminal GST; dsDNA, one strand shown. In outline: (§1)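 Binding signal is defined as a hexamer's read frequency for one factor over its frequency for the tag-only sample. To obtain reads, GST-fused human transcription factors were expressed in yeast, captured on glutathione beads, barcoded with DNA and pooled with that sample. Pools met 200 nmole of a 16-mer random double-stranded DNA library in Tris/NaCl/DTT/glycerol buffer for 30 min at room temperature before washing, 0.1% formaldehyde crosslinking, proximity ligation (BsaI/T4 ligase, 1 h, 37 °C), PCR and Illumina NextSeq500 sequencing.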

The next assay deals with ETV5 (Homo sapiens, UniProt P41161 1-510). As to conditions: protein: recombinant; tags: N-terminal GST; dsDNA, one strand shown. The method, boiled down: as §1
Another assay concerns the target HSF1 (Homo sapiens, UniProt Q00613 1-529). The following applies: protein: recombinant; tags: N-terminal GST; chain copies: 3; dsDNA, one strand shown. The method, boiled down:
as §1

A further assay addresses T2, SPIC (Homo sapiens, UniProt Q8N5J4 1-248).
T2 sequence: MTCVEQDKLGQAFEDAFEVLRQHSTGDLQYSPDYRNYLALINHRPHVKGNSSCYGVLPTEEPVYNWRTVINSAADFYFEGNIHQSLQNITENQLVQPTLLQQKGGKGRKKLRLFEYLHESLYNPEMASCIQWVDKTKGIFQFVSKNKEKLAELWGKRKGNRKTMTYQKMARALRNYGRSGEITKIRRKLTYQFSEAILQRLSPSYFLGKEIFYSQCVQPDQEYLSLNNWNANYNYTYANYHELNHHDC
As to conditions: protein: recombinant; tags: N-terminal GST; dsDNA, one strand shown. In outline:
as §1

In another assay the target is ELF4 (Homo sapiens, UniProt Q99607 1-663). As to conditions: protein: recombinant; tags: N-terminal GST; dsDNA, one strand shown. In outline: as §1
For the next assay, the target named is T3, ELK4 (Homo sapiens, UniProt P28324-2 1-405).
T3 sequence: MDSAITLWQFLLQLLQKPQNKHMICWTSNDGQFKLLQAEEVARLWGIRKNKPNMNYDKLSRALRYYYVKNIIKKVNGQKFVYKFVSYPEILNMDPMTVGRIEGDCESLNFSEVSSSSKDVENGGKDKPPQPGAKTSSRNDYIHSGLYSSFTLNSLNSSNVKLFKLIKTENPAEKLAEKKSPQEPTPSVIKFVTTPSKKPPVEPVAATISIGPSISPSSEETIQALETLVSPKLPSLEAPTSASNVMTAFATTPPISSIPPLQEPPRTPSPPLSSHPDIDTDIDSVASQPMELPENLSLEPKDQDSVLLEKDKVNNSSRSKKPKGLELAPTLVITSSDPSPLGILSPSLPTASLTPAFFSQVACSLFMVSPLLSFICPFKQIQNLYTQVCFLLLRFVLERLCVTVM
As to conditions: protein: recombinant; tags: N-terminal GST; dsDNA, one strand shown. In outline: as §1

The target in the next assay is T4, ETV2 (Homo sapiens, UniProt O00321 1-342).
T4 sequence: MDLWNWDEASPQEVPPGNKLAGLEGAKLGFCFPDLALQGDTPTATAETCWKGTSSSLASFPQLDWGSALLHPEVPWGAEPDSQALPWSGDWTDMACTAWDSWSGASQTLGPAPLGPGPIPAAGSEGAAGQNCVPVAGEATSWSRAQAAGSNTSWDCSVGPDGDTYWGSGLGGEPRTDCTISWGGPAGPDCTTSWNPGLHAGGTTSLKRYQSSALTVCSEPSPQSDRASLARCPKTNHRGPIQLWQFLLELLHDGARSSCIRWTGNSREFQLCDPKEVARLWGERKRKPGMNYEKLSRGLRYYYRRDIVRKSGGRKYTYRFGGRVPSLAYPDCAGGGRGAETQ
As to conditions: protein: recombinant; tags: N-terminal GST; dsDNA, one strand shown. The method, boiled down: as §1

In another assay the target is T5, ELF3 (Homo sapiens, UniProt P78545 1-371).
T5 sequence: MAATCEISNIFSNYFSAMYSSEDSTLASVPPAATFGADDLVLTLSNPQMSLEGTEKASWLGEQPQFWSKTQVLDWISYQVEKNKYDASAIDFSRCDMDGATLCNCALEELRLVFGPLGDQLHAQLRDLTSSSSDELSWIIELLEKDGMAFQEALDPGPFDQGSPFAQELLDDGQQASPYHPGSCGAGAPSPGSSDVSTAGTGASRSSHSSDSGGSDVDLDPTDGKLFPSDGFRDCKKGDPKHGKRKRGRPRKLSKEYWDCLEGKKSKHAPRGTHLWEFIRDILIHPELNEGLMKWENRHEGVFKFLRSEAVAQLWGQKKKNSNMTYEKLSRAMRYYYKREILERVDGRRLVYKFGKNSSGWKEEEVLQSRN
As to conditions: protein: recombinant; tags: N-terminal GST; dsDNA, one strand shown. The method, boiled down: as §1

A further assay addresses CRX (Homo sapiens, UniProt O43186 1-299). As to conditions: protein: recombinant; tags: N-terminal GST; dsDNA, one strand shown. The method, boiled down: as §1
Another assay has as its target ETV1 (Homo sapiens, UniProt P50549 1-477). The following applies: protein: recombinant; tags: N-terminal GST; dsDNA, one strand shown. The method, boiled down:
as §1

A further assay has as its target T6, ERF (Homo sapiens, UniProt P50548 1-548).
T6 sequence: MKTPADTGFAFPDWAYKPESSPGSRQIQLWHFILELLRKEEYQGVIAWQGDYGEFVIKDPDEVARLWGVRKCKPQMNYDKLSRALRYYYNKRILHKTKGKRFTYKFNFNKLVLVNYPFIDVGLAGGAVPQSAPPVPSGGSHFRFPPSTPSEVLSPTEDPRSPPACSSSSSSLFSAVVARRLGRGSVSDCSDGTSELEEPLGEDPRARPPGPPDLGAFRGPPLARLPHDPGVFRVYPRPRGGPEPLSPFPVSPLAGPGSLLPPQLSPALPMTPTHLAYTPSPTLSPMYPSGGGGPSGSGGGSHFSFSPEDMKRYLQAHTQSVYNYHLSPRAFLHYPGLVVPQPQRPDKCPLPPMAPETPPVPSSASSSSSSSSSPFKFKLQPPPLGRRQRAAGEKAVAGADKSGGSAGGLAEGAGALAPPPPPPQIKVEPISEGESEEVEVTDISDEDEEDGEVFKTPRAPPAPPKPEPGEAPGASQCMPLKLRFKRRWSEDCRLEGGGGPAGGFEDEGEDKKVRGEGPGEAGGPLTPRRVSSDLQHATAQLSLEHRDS
As to conditions: protein: recombinant; tags: N-terminal GST; dsDNA, one strand shown. In outline: as §1

For the next assay, the target named is T7, ETV3L (Homo sapiens, UniProt Q6ZN32 1-361).
T7 sequence: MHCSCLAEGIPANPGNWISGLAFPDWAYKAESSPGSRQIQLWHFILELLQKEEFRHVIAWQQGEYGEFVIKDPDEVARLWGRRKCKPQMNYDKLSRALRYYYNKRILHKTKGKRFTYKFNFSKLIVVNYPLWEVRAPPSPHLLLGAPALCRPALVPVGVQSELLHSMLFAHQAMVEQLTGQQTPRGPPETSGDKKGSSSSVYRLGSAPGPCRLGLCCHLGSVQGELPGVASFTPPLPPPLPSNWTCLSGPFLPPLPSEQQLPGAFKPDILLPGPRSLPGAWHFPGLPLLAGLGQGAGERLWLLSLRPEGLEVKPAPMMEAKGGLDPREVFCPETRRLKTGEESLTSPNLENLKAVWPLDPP
The following applies: protein: recombinant; tags: N-terminal GST; dsDNA, one strand shown. In outline: as §1

For another assay, the target named is T8, ETS2 (Homo sapiens, UniProt P15036 1-469).
T8 sequence: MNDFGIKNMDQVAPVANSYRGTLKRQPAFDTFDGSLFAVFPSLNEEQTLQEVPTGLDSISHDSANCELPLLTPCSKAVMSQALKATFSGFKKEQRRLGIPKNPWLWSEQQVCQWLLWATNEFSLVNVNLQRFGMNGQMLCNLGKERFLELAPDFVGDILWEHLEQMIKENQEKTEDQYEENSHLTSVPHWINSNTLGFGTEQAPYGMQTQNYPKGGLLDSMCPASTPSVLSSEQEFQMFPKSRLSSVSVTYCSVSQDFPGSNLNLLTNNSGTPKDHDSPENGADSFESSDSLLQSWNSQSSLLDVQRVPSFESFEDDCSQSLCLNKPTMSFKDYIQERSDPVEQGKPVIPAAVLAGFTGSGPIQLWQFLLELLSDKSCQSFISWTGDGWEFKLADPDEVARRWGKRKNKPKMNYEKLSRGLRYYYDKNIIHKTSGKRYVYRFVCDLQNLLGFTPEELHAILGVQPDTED
The following applies: protein: recombinant; tags: N-terminal GST; dsDNA, one strand shown. In outline: as §1

The target in the next assay is T9, SPDEF (Homo sapiens, UniProt O95238 1-335).
T9 sequence: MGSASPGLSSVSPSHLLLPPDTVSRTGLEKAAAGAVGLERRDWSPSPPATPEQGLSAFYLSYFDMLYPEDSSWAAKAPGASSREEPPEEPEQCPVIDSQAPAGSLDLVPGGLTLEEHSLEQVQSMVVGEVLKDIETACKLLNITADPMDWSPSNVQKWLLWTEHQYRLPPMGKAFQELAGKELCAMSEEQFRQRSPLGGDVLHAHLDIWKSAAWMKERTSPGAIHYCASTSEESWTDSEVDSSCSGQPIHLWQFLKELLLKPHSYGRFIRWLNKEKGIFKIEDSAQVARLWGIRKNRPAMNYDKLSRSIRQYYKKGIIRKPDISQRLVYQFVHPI
The following applies: protein: recombinant; tags: N-terminal GST; dsDNA, one strand shown. In outline:
as §1

A further assay deals with T10, ETV7 (Homo sapiens, UniProt Q9Y603 1-341).
T10 sequence: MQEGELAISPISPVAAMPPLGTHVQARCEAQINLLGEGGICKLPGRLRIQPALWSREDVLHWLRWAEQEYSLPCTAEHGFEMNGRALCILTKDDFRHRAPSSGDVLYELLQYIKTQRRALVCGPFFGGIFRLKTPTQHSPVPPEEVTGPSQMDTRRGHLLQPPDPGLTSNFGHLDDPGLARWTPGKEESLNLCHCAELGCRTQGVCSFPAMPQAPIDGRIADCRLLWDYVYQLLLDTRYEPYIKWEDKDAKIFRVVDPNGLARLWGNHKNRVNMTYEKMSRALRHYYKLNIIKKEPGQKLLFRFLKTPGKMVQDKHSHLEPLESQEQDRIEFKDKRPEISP
As to conditions: protein: recombinant; tags: N-terminal GST; dsDNA, one strand shown. The method, boiled down: as §1

For a further assay, the target named is T11, ELF5 (Homo sapiens, UniProt Q9UKW6-2 1-255).
T11 sequence: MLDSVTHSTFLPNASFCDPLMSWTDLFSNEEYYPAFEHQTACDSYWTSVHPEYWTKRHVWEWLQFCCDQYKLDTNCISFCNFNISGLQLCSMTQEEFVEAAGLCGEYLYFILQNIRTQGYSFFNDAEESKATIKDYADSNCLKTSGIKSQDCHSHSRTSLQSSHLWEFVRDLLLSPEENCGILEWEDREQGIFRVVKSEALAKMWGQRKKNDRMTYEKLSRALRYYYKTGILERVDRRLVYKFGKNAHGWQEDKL
As to conditions: protein: recombinant; tags: N-terminal GST; dsDNA, one strand shown. In outline:
as §1

In a further assay the target is T12, ETV3 (Homo sapiens, UniProt P41162-2 1-143).
T12 sequence: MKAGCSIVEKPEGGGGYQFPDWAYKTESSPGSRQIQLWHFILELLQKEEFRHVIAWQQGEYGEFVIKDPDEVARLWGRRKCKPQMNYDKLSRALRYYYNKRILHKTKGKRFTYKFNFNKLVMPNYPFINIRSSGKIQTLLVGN
The following applies: protein: recombinant; tags: N-terminal GST; dsDNA, one strand shown. In outline:
as §1

The next assay deals with ETV6 (Homo sapiens, UniProt P41212 1-452). The following applies: protein: recombinant; tags: N-terminal GST; dsDNA, one strand shown. The method, boiled down: as §1
Chain of ETV6 (P41212 whole entry): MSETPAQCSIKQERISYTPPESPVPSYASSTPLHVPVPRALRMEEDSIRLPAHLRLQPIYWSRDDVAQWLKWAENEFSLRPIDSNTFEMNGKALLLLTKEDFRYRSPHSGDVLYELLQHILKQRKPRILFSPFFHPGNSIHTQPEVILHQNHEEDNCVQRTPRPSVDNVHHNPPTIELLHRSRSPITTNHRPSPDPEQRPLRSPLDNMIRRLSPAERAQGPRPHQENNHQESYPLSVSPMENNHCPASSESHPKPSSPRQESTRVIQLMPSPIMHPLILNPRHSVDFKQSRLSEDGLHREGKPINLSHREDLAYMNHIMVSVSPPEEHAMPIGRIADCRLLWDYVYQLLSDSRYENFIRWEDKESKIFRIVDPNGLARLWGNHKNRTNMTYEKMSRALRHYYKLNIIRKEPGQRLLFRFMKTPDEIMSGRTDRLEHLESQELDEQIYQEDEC

Chain of ETV5 (P41161 whole entry): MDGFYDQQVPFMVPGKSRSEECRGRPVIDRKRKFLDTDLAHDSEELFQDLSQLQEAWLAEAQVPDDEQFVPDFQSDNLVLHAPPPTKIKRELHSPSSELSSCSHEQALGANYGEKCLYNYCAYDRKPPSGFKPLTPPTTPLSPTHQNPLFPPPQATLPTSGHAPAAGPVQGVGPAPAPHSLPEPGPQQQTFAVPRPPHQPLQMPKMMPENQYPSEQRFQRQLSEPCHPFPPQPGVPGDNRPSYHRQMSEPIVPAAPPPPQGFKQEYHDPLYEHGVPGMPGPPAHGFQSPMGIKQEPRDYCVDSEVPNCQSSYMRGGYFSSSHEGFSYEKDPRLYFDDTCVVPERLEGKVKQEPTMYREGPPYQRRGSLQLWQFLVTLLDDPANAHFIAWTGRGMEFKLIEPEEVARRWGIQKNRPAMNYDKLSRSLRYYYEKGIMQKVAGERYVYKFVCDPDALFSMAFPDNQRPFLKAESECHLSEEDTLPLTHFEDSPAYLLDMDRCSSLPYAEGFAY
Chain of CRX (O43186 whole entry): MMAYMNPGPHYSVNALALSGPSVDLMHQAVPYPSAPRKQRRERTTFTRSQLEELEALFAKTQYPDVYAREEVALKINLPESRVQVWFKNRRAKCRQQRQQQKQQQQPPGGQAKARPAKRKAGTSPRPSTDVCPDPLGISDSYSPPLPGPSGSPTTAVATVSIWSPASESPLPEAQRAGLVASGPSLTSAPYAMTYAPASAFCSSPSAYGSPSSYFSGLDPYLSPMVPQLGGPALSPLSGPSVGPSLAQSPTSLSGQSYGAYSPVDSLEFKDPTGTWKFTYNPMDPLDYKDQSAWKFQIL
Chain of ETV1 (P50549 whole entry): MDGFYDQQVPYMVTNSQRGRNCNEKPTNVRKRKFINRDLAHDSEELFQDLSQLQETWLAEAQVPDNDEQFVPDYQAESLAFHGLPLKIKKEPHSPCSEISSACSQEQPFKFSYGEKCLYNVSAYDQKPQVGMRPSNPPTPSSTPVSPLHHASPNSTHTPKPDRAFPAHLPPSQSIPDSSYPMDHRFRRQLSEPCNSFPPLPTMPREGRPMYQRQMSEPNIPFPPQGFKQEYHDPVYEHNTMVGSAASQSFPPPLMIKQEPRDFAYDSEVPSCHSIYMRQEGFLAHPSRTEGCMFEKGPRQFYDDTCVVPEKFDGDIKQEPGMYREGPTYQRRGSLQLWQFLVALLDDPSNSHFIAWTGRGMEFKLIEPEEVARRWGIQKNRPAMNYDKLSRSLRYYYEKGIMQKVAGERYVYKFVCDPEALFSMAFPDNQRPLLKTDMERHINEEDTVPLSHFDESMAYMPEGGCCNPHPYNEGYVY
Chain of ELF4 (Q99607 whole entry): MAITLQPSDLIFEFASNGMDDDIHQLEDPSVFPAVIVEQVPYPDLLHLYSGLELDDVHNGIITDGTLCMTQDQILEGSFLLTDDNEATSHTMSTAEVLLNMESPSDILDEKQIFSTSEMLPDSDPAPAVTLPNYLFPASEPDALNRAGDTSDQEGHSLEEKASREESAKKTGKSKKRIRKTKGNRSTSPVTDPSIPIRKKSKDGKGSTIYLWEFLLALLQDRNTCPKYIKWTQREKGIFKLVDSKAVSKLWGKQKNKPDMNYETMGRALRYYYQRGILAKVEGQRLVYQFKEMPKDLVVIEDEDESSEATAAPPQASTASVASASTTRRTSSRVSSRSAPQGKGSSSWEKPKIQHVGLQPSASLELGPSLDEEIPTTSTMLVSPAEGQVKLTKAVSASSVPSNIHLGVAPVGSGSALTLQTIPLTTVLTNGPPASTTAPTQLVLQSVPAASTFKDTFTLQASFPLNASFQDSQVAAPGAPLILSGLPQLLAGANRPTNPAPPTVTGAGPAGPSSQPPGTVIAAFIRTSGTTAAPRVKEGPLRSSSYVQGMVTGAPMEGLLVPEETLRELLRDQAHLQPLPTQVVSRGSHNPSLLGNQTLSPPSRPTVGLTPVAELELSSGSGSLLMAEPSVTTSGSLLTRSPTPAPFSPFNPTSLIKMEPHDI
Chain of HSF1 (Q00613 whole entry): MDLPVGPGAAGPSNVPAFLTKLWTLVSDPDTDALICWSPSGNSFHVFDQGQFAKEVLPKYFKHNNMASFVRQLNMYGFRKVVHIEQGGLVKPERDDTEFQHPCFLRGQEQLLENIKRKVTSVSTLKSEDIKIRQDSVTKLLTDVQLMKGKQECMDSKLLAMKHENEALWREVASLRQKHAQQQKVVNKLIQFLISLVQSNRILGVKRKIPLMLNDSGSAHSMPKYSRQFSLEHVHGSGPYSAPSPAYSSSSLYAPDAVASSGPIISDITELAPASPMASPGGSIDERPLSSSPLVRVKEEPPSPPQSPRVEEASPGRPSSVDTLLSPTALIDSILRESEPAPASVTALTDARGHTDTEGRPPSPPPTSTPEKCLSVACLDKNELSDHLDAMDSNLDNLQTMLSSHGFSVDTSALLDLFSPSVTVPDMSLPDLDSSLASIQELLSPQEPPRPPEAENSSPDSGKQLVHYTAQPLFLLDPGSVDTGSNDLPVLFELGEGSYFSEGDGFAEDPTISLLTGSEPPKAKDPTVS

In the case of CTTCGA, the binding signal is 1.35 fold enrichment (6-mer frequency, TF over GST control) with FEV; 1.4 fold enrichment (6-mer frequency, TF over GST control) with ETV5; 2.52 fold enrichment (6-mer frequency, TF over GST control) with HSF1; 1.42 fold enrichment (6-mer frequency, TF over GST control) with SPIC; 1.4 fold enrichment (6-mer frequency, TF over GST control) in the assay with ELF4; 1.3 fold enrichment (6-mer frequency, TF over GST control) with ELK4. For the same sequence, the binding signal with ETV2 is 1.38 fold enrichment (6-mer frequency, TF over GST control); with ELF3 it was 1.42 fold enrichment (6-mer frequency, TF over GST control); with CRX, 1.49 fold enrichment (6-mer frequency, TF over GST control); in the assay with ETV1, 1.35 fold enrichment (6-mer frequency, TF over GST control); in the assay with ERF it was 1.41 fold enrichment (6-mer frequency, TF over GST control); with ETV3L, 1.37 fold enrichment (6-mer frequency, TF over GST control). For the same sequence, the binding signal with ETS2 was 1.36 fold enrichment (6-mer frequency, TF over GST control); with SPDEF, 1.3 fold enrichment (6-mer frequency, TF over GST control); with ETV7, 1.44 fold enrichment (6-mer frequency, TF over GST control); with ELF5, 1.27 fold enrichment (6-mer frequency, TF over GST control); with ETV3 it was 1.16 fold enrichment (6-mer frequency, TF over GST control); with ETV6, 1.43 fold enrichment (6-mer frequency, TF over GST control).
